Assay results as given in ChEMBL document CHEMBL3988442, “University of Dundee, Small-Polar-MMV Screening Library” (2021).
For part of these data: Results with a measured potency or affinity are listed apart.

Experiments:
Set-up in all cases: scale not given: direction of the effect not stated beside the values
[1] = biological target: Protein translocase subunit SecA (Escherichia coli (strain K12)) (UniProt P10408); test: Assay to Identify E. coli SecA ATPase Inhibitors; format: functional; conditions: 30 µM
[2] = biological target: T1, Ubiquitin-activating enzyme e1, putative (Leishmania donovani (strain BPK282A1)) (UniProt E9BSI1); test: Leishmania donovani Ubiquitin Activating Enzyme (LdE1); format: functional; conditions: 30 µM
T1 sequence (whole entry): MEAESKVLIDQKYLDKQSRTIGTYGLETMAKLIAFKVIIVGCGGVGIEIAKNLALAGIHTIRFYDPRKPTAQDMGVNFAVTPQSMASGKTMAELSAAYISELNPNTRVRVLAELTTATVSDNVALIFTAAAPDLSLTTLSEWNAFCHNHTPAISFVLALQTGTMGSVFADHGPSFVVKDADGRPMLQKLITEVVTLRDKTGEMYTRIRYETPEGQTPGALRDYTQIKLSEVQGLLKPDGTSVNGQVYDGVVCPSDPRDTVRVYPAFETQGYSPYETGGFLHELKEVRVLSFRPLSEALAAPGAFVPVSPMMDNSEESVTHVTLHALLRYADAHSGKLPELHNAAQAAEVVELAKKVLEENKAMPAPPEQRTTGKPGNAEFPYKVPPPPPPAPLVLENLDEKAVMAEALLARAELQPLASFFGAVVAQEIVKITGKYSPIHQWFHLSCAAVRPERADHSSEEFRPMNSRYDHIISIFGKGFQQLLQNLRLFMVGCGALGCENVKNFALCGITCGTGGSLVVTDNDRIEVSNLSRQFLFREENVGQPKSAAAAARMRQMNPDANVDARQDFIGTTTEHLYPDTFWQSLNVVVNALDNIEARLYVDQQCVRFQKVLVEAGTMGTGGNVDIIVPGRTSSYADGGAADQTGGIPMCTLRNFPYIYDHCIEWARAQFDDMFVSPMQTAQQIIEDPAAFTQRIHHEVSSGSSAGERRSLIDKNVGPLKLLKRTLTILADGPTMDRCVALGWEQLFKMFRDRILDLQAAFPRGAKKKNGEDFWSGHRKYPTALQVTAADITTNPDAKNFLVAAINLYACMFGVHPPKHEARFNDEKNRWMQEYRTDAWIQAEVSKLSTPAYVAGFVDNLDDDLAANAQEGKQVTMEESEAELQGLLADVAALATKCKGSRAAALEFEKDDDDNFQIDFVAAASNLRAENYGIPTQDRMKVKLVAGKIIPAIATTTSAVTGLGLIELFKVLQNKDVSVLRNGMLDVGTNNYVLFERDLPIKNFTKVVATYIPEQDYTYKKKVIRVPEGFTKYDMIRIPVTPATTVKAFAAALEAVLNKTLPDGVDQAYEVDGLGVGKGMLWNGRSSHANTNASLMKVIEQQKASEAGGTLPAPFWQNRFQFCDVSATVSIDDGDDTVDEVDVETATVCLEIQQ

[3] = biological target: AMP-activated protein kinase, AMPK (Homo sapiens) (UniProt P54646+O43741+P54619+Q9UGJ0+Q9Y478+Q13131+Q9UGI9); test: AMP-dependent Kinase enzyme assay. An in vitro enzyme assay that detects ADP turnover that is directly proportional to AMPK activity. This uses naive AMPK that is activated during the assay with MK-8722; format: functional; conditions: 30 µM
[4] = biological target: Sialic acid-binding Ig-like lectin 9 (Homo sapiens) (UniProt Q9Y336); test: Hs-Siglec9 ALPHAscreen SOP 20170721; conditions: 10 µM
Trypanosoma cruzi = test: Trypanosoma cruzi phosphomannomutase and mannose-1-phosphate guanylyltransferase assay; format: functional; conditions: 10 µM
[5] = biological target: T2, Arginase-2, mitochondrial (Homo sapiens) (UniProt P78540); test: in vitro enzyme assay to detect the production of urea directly proportional to the activity of Arginase II; format: functional; conditions: 33.3 µM; also: in the data most compounds retested in dose-response had high values
T2 sequence (whole entry): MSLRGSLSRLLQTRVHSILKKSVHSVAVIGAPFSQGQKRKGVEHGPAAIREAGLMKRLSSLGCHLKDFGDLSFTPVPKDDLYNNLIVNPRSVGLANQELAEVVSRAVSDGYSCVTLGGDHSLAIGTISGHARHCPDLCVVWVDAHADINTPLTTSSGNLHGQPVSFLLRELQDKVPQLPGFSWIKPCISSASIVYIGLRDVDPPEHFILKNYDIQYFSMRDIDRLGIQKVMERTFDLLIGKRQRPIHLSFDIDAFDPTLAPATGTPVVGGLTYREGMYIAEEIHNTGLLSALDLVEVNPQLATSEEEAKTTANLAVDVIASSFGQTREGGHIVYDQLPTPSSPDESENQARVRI

[6] = biological target: T3, Proteasome subunit beta (Trypanosoma cruzi) (UniProt O96673); test: Trypanosoma cruzi proteasome chymotrypsin-like activity (TcProtChymo) assay.; also: in the data most compounds retested in dose-response had high values; format: functional; conditions: 9.37 µM
T3 sequence (whole entry): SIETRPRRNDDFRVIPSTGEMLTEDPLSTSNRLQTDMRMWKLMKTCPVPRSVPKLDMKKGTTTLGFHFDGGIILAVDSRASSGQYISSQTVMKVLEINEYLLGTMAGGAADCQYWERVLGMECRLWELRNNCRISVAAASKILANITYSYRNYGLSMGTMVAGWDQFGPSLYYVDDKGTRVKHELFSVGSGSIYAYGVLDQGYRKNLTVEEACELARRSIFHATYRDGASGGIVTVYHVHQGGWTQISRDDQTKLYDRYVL

Homo sapiens = species on record: Homo sapiens; test: To identify inhibition of the IFN signalling (Jak-Stat) pathway via expression of an eGFP reporter gene under the control of an IFN-stimulated response element (ISRE) containing MxA promoter.; format: functional; conditions: 30 µM
[7] = biological target: T4, Tyrosyl-tRNA synthetase, putative (Trypanosoma cruzi (strain CL Brener)) (UniProt Q4DSP6); test: Trypanosoma cruzi tyrosyl tRNA synthetase (TcYRS) _High Tyrosine SOP; format: functional; conditions: 30 µM; also: in the data most compounds retested in dose-response had high values
T4 sequence (whole entry): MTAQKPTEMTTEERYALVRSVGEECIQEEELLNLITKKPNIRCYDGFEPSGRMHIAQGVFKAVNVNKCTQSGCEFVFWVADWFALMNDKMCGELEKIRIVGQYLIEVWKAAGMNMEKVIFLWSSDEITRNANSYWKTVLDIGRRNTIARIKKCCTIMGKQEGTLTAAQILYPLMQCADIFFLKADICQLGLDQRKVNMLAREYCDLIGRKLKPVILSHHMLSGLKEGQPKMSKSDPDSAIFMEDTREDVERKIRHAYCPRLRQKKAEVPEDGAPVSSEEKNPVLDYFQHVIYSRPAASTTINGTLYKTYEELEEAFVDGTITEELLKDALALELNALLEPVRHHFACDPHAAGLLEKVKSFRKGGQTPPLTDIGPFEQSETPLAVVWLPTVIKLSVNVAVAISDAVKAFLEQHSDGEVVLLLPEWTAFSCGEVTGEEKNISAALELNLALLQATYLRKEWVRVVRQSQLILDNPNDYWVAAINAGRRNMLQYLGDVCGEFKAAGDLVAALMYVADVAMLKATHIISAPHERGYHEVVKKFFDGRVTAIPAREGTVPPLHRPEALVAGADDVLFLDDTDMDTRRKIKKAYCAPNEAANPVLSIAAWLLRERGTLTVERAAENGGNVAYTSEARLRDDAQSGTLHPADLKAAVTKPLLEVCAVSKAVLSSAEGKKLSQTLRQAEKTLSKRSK

[8] = biological target: T4, Tyrosyl-tRNA synthetase, putative (Trypanosoma cruzi (strain CL Brener)); test: Trypanosoma cruzi tyrosyl tRNA synthetase (TcYRS) SOP; format: functional; conditions: 30 µM
[9] = biological target: Chromo domain-containing protein 1 (Saccharomyces cerevisiae (strain ATCC 204508 / S288c) (Baker's yeast)) (UniProt P32657); test: ScCHD-1 Enzyme Inhibition Assay; format: functional; conditions: 30 µM; also: in the data most compounds retested in dose-response had high values
Chromo domain-containing protein 1 (Saccharomyces cerevisiae (strain ATCC 204508 / S288c) (Baker's yeast)), sequence (P32657 whole entry, the tested form may be a part): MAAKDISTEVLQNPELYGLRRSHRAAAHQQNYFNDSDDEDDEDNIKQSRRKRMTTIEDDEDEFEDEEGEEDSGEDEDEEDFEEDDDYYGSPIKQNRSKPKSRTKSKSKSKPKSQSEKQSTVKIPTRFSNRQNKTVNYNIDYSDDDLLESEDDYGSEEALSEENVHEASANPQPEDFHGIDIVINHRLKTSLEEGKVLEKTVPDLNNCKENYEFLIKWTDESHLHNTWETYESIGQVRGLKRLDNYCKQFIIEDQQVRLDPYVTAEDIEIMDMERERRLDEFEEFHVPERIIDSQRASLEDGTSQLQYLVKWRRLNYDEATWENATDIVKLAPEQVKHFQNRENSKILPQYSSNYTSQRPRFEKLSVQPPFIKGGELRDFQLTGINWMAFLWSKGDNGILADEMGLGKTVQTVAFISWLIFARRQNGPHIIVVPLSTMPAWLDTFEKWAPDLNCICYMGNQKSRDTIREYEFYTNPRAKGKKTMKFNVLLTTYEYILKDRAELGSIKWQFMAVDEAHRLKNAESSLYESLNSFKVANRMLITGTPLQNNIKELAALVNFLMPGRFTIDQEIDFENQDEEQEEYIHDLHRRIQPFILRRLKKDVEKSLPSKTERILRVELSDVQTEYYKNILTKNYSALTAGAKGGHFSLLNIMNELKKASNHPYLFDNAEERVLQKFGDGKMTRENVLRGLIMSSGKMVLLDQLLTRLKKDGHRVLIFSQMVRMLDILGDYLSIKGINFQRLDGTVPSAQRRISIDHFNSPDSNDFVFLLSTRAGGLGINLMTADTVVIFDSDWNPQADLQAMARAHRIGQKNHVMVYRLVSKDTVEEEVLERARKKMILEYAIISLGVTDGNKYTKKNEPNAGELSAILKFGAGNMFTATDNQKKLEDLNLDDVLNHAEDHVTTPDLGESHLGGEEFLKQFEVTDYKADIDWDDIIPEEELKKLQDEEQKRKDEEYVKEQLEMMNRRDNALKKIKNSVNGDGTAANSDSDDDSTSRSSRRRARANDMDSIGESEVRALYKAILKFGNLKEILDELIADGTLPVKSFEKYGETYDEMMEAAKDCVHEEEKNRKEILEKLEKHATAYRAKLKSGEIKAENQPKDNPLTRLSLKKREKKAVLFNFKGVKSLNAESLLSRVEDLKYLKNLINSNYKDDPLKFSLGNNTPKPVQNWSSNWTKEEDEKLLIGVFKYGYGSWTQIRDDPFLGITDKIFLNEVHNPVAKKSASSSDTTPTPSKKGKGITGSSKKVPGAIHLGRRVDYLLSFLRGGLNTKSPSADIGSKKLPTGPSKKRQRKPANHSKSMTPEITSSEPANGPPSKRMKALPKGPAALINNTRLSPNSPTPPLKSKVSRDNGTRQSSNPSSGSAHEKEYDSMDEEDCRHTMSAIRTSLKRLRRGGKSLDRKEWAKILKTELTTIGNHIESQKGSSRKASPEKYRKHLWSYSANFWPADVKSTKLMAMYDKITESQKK

Protein translocase subunit SecA (Escherichia coli (strain K12)), sequence (P10408 whole entry): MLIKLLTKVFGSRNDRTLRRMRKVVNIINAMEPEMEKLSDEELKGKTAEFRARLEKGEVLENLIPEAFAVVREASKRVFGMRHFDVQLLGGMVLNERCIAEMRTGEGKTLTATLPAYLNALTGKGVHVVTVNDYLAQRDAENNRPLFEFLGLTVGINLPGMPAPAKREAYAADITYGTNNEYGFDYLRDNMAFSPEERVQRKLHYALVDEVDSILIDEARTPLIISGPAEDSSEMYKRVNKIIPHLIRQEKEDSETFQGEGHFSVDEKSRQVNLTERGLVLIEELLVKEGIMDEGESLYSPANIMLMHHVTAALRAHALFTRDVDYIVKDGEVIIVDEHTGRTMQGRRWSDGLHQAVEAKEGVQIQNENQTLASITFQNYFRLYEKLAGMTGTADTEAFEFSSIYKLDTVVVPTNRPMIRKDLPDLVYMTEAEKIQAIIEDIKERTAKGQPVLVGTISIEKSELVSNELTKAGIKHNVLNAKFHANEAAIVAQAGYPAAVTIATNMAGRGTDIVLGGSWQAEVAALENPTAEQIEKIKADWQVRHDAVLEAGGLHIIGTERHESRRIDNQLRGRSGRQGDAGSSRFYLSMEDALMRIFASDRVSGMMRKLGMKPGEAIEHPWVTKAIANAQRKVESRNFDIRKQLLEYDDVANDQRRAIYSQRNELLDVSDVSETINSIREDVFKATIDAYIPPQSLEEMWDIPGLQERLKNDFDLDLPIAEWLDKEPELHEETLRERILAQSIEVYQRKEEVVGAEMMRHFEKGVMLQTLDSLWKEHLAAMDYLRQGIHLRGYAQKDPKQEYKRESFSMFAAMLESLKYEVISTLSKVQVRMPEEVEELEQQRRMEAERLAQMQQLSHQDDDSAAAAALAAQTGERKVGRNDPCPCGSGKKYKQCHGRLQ
Sialic acid-binding Ig-like lectin 9 (Homo sapiens), sequence (Q9Y336 whole entry): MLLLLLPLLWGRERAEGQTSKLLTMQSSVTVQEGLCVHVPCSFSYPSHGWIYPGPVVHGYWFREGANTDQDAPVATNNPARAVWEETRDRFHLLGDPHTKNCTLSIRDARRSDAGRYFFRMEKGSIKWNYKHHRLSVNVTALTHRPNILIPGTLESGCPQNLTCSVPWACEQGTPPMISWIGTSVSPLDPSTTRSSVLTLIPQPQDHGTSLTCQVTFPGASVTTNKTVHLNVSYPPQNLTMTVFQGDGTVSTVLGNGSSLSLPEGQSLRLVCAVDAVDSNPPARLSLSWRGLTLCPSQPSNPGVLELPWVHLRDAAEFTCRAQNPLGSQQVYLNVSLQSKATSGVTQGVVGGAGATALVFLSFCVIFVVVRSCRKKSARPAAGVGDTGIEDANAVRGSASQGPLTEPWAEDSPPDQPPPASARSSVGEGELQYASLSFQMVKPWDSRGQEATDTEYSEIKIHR

Compound | Percent Effect [1] | Percent Effect [2] | Percent Effect [3] | Percent Effect [4] | Percent Effect (Trypanosoma cruzi) | Percent Effect [5] | Percent Effect [6] | Percent Effect (Homo sapiens) | Percent Effect [7] | Percent Effect [8] | Percent Effect [9]
O=C(COc1coc(CN2CCCCC2)cc1=O)Nc1ccccc1Cl | -4.47% | 4% | 6.82% | 3.14% | -2.16% | -8.28% | 12.2% | -3.22% | 10.6% | 12.8% | 0.706%
COc1c(C2CCCN2C(=O)Cc2c(C)noc2C)c(C)nn1C (stereo unspecified) | -4.91% | 15.2% | -0.162% | 8.65% | 0.661% | 0.38% | 0.0819% | -12.4% | 7.39% | 16.5% | -6.93%
CC(c1ccc(Cl)cc1)N1CCN(CCS(C)(=O)=O)CC1 (stereo unspecified) | -3.62% | 5.41% | 0.609% | 6.25% | -0.579% | 3.81% | 14% | 10.3% | 3.7% | 14.6% | -5.14%
Cc1nccc(-c2cccc(NCC(=O)N3CCc4sccc4C3)c2)n1 | -1.56% | 2.63% | 49.8% | -3.82% | 4.76% | -1.8% | 6.68% | -23.6% | 11.3% | 30.9% | -8.23%
Cc1cc(NC(=O)NCC(C)O)n(C)n1 (stereo unspecified) | -5.54% | 10.5% | -8.37% | 7.06% | 5.64% | 0% | 12.2% | -5.12% | 2.45% | 12.2% | -14.2%
O=C(C[C@@H]1COC[C@H]2CN(Cc3ccc(F)cc3)C[C@@H]12)N1CCOCC1 | -9.06% | 17.3% | -1.45% | -0.881% | -3.73% | -10.4% | 7.58% | 7.29% | -2.12% | -5.13% | -10.9%
CC(C)c1nc2n(n1)CC(NCc1ncc(-c3ccccc3)o1)CC2 (stereo unspecified) | -0.807% | 2.6% | -3.44% | 5.78% | 4.8% | 4.84% | 4.12% | 8.03% | 2.86% | 2.35% | -14.2%
CC(C)CN1C[C@H]2CCN(Cc3cccnc3)CC[C@H]2S1(=O)=O | -4.38% | 8.11% | 2.04% | -0.964% | -2.05% | -5.41% | 16.2% | 21.9% | 1.08% | 5.13% | 1%
Cc1cnn(CC2CCCN2C(=O)c2cc(C)no2)c1 (stereo unspecified) | -7.95% | 5.26% | -9.36% | 0.94% | -8.12% | 0.36% | -4.65% | 2.42% | -0.493% | -8.64% | 10.5%
Cc1cc(CNC2CCCN(c3cccnn3)C2)no1 (stereo unspecified) | -0.548% | -2.6% | -12.2% | 5.49% | 0.885% | -5.52% | 15.5% | 18.9% | 5.38% | 13.6% | -2.81%
CC(C)(C)c1nnc(CN2CCN(S(C)(=O)=O)CC2)o1 | -2.63% | 13.5% | -2.69% | 19.5% | 3.48% | 1.43% | 12.1% | 5.81% | 2.65% | 12.2% | -3.73%
Cc1ccccc1OCCC(=O)OC(C)C(=O)Nc1sccc1C(N)=O (stereo unspecified) | -2.66% | -2.7% | 6.19% | -3.07% | -9.09% | -10.2% | 8.33% | 44.8% | -15.1% | -16.1% | 15.1%
Cc1nnc(N2CCC(CNC(=O)OC(C)(C)C)CC2)c(C#N)c1C | -4.74% | 7.79% | -1.74% | -8.54% | 1.47% | -0.21% | 7.2% | 26.6% | 2.86% | 11.8% | -16.5%
CCN(CC)C(=O)c1nnn(Cc2ccccc2)c1OC | -6.72% | -1.33% | 3.11% | 2.1% | -4.52% | -4.05% | 8.32% | -11.4% | 6.35% | 5.13% | -1.8%
CCS(=O)(=O)CCn1ccc(NC(=O)CCc2cccc(C)c2)n1 | -1.95% | 5.41% | 2.06% | -5.21% | -3.91% | -2.08% | 11.8% | 5.07% | 9.9% | 13.4% | 4.48%
Cn1cnnc1CNC(=O)Nc1cc(C(F)(F)F)c[nH]c1=O | -4.28% | 7.89% | -0.726% | 8.28% | 1.5% | -0.383% | 3.84% | 2.52% | 2.45% | 7.32% | -7.82%
NC(=O)C1CN(C(=O)Nc2ccccc2-c2cccs2)CCO1 (stereo unspecified) | -6.75% | 18.9% | -3.93% | 20.2% | 5.66% | -2.4% | -3.23% | 6.89% | 2.97% | 18.3% | -6.91%
CC[C@H](C)[C@H](NC(=O)Cc1csc(-c2cccc(Cl)c2)n1)C(=O)O | -3.85% | 9.33% | 11.6% | 11.9% | 0.982% | -4.75% | 12.6% | -8.02% | 4.23% | 7.69% | -5.96%
COc1cc2cc(C(=O)N[C@@H](C)C(=O)O)n(C)c2c(OC)c1OC | 0.309% | 4% | 0.773% | 3.31% | -5.89% | -12.8% | 13.1% | 0.994% | 8.47% | 7.69% | -9.47%
Cc1ncc(CNC(=O)Cc2ccc(Cl)cc2)c(C2CCCN2C)n1 (stereo unspecified) | -5.53% | -1.35% | 18.1% | 5% | -2.96% | -2.55% | 8.74% | 1.58% | -1.07% | -1.3% | 0.76%
COc1ccc(COCC(O)CNC(=O)c2cnc(C)cn2)cc1 (stereo unspecified) | -3.92% | -8.86% | 0.227% | 0.611% | 0.308% | -1.94% | 10.1% | 7.75% | 4.17% | 10.1% | -25.8%
